Test results from PubChem BioAssay.
Calls of active or inactive are those of the source.

Assays:
Albumin (Bos taurus) = Albumin (Bos taurus) (UniProt P02769); assay: bovine serum albumin binders on microarray, profiling panel, artefact control for SMM control protein annotation, biochemical, small-molecule microarray, Alexa647 label, 635/667 nm fluorescence (AID 1118); settings: BSA-A647 binding, fluorescence 635 nm, higher = more signal;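 also: score merges 667 nm emission intensity and signal-to-noise per printed compound spot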
Chain of Albumin (Bos taurus) (P02769 whole entry, looked up): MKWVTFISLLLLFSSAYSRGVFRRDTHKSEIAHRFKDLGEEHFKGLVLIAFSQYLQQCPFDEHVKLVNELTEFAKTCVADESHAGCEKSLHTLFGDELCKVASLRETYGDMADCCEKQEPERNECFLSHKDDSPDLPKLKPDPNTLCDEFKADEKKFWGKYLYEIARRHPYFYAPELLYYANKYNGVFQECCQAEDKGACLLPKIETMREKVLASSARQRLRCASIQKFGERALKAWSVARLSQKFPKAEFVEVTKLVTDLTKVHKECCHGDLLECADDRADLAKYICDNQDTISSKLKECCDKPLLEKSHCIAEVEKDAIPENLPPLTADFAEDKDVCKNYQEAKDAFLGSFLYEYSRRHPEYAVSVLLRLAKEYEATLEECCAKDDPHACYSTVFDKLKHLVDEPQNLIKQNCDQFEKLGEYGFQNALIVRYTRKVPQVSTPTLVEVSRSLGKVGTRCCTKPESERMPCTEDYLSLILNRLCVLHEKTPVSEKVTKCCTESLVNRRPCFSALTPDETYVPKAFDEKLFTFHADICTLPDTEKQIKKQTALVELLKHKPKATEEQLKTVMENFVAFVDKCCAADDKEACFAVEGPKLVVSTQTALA

[1] = small-molecule microarray binders of probe aXIP, primary screen, biochemical, NeuroSMM set, 635/667 nm fluorescence (AID 1119); settings: higher = more signal, called active from +8 up or from −8 down;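 also: probe is the protein aXip251-270 applied at 1 µg/mL to compound-printed slides; binding of probe to printed compounds measured as 667 nm fluorescence plus signal to noise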
[2] = small-molecule binders of probe aNOTCH3, primary screen, biochemical, small-molecule microarray, 635/667 nm fluorescence (AID 1120); settings: higher = more signal;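 also: probe is a biotin-tagged antibody raised against NOTCH3 rather than NOTCH3 protein; score merges spot fluorescence near 667 nm with spot signal to noise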
[3] = small-molecule binders of probe aNOTCH2, primary screen, biochemical, small-molecule microarray, 635/667 nm fluorescence (AID 1121); settings: higher = more signal;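 also: score merges feature fluorescence read at 667 nm with its signal to noise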
[4] = molecular target: Carbonic anhydrase 2 (Homo sapiens) (UniProt P00918); assay: CAII small-molecule binders, profiling panel, biochemical, small-molecule microarray, Alexa647-labelled CAII (AID 1122); settings: CAII-A647 binding fluorescence, higher = more signal
[5] = COS7 lysate on small-molecule microarray, probe aHis, 635 nm (AID 1123); settings: COS7 cell lysate, fluorescence, higher = more signal;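 also: z-score combines 667nm fluorescence intensity with signal-to-noise per printed compound spot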
[6] = compound binding in COS7 lysate, probe aLAP1, primary screen, cell lysate, small-molecule microarray (AID 1124); settings: probe aLAP1, fluorescence, higher = more signal;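 also: lysate comes from COS7 cells expressing LAP1 and is applied at 0.3 µg/mL; score merges spot fluorescence near 667 nm with signal-to-noise over triplicate slides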
Sam68 (KHDRBS1) = assay: Sam68 small-molecule binders, primary screen, biochemical, small-molecule microarray, 635 nm fluorescence (AID 1125); settings: small-molecule microarray binding, higher = more signal;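 also: score merges 667 nm channel intensity with signal to noise over triplicate slides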
[7] = test system: Chordin-like protein 2 (CHRDL2); assay: CHRDL2 small-molecule binders, primary screen, biochemical, small-molecule microarray, 635 nm fluorescence (AID 1126); settings: small-molecule microarray binding, fluorescence 635 nm; higher = more signal;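 also: printed compound slides probed with Chrdl2 protein at 4 µg/mL for 1 h at 4 C; score merges 667 nm emission intensity with signal to noise over three replicate slides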
[8] = molecular target: Concanavalin-A (Canavalia ensiformis) (UniProt P02866); assay: ConA small-molecule binders, primary screen, artefact control for SMM control protein annotation, biochemical, small-molecule microarray, Alexa647 label, 635 nm (AID 1127); settings: ConA-A647 binding fluorescence, higher = more signal;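 also: z combines 667 nm emission intensity with signal-to-noise across three replicate slides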
Chain of Concanavalin-A (Canavalia ensiformis) (P02866 whole entry, looked up): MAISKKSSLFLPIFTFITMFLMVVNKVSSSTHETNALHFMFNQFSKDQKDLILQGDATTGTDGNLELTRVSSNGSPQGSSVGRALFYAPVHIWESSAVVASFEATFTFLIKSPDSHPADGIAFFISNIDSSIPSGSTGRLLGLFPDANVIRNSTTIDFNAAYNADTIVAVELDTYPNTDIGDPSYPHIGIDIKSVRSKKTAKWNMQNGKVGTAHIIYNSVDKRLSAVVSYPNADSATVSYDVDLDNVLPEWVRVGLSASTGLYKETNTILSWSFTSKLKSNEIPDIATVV

[9] = anti-His antibody binders, primary screen, artefact control for SMM control protein annotation, biochemical, small-molecule microarray, 635 nm fluorescence (AID 1128); settings: anti-His Alexa647 antibody binding, higher = more signal;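 also: score merges feature fluorescence with signal-to-noise for each printed compound spot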
[10] = test system: Human papillomavirus type 1a E7 protein (residues 1-88); assay: HPV1a E7 small-molecule binders, primary screen, biochemical, small-molecule microarray, residues 1-88, 635 nm (AID 1129); settings: small-molecule microarray binding, fluorescence 635 nm; higher = more signal
[11] = molecular target: Focal adhesion kinase 1 (Homo sapiens) (UniProt Q05397); assay: small-molecule microarray binders of FAK, primary screen, biochemical, 635/667 nm fluorescence, BSA, DTT (AID 1130); settings: PTK2 binding, 635 nm fluorescence, higher = more signal;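 also: composite of spot emission at 667 nm and signal to noise over triplicate slides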
Chain of Focal adhesion kinase 1 (Homo sapiens) (Q05397 whole entry, looked up): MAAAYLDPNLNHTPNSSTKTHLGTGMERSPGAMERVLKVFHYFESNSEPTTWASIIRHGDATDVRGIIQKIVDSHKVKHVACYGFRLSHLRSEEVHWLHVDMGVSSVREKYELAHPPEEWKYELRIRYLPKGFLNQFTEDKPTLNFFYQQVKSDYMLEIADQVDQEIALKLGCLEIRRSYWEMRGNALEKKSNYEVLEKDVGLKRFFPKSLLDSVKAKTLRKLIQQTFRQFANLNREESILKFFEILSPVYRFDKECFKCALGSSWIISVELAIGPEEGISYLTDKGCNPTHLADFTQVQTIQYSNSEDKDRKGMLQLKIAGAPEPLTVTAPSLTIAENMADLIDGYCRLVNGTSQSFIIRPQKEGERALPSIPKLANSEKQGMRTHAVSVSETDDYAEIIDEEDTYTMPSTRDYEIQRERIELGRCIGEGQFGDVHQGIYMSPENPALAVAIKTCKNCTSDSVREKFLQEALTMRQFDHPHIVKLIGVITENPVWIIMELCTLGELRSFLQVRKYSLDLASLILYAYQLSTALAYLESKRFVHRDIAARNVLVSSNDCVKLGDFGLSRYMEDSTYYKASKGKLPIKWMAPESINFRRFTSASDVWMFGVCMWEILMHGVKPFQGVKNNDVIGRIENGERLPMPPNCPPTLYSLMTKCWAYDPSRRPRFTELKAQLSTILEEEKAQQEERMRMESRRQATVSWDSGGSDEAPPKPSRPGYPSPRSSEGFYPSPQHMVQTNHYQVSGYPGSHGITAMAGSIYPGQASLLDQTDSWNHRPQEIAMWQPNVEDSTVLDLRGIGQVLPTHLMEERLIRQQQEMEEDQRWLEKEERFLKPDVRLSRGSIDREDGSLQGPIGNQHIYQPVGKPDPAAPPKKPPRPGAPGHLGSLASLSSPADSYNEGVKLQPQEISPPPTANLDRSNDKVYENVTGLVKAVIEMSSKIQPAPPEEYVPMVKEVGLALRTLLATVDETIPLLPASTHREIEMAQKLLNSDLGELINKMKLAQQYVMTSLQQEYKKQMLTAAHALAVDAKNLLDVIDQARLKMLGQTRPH

[12] = test system: Fibrinogen (Alexa647-labelled); assay: fibrinogen binders on compound microarrays, profiling panel, artefact control for SMM control-protein annotation, biochemical, small-molecule microarray, 635/667 nm fluorescence (AID 1131); settings: fibrinogen-A647 binding fluorescence, higher = more signal;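 also: z-score merges 667 nm fluorescence with per-spot signal-to-noise over triplicate slides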
[13] = molecular target: Follistatin (Homo sapiens) (UniProt P19883); assay: follistatin binders on small-molecule microarrays, primary screen, biochemical, small-molecule microarray, 635/667 nm fluorescence (AID 1132); settings: FST binding, 635 nm fluorescence, higher = more signal
Chain of Follistatin (Homo sapiens) (P19883 whole entry, looked up): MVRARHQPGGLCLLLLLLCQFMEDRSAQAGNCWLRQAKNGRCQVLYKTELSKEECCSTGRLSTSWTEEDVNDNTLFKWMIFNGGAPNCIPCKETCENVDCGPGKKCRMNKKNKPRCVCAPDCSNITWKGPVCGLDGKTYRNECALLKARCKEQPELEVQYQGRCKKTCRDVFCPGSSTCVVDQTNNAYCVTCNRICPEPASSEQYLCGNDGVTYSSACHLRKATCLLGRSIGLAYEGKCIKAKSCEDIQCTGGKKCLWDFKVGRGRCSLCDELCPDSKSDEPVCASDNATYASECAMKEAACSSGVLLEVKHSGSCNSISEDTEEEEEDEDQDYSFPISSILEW

[14] = molecular target: Fibroblast growth factor 2 (Homo sapiens) (UniProt P09038); assay: FGF2 binders on small-molecule microarrays, primary screen, biochemical, small-molecule microarray, 635/667 nm fluorescence (AID 1133); settings: small-molecule microarray binding, FGF2, fluorescence 635/667; higher = more signal
Chain of Fibroblast growth factor 2 (Homo sapiens) (P09038 whole entry, looked up): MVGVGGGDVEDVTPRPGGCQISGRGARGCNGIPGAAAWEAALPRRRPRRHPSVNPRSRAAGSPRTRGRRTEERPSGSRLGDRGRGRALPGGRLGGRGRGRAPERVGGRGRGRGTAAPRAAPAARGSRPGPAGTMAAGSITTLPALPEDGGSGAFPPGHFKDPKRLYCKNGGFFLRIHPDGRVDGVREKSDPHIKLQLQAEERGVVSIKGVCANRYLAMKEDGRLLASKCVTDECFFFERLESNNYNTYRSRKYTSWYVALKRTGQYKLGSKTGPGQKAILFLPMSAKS

[15] = mitochondrial membrane potential change in A549 cells, profiling panel, cell-based, JC-1 fluorescence, basal, 24 h, 100 nL (AID 1138); settings: higher = more signal;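 also: A549 lung adenocarcinoma cells under basal conditions with no added stimulus; test concentration not given here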
Lefty1 = Lefty1 binders on small-molecule microarrays, primary screen, biochemical, small-molecule microarray, 635/667 nm fluorescence (AID 1139); settings: small-molecule microarray binding, fluorescence 635/667; higher = more signal
[16] = test system: wheat germ agglutinin (Triticum aestivum), Alexa647-labelled; assay: wheat germ agglutinin binders on compound microarrays, profiling panel, artefact control for SMM control-protein annotation, biochemical, small-molecule microarray, 635/667 nm fluorescence (AID 1140); settings: WGA-A647 binding, 635 nm fluorescence, higher = more signal;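 also: score merges 667 nm feature emission with signal to noise over triplicate slides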
[17] = molecular target: Luciferin 4-monooxygenase (Photinus pyralis) (UniProt P08659); assay: firefly luciferase enzyme inhibitors, primary screen, biochemical, luminescence, purified enzyme, 2006 set (AID 1141); settings: SteadyGlo luminescence, 30 min, higher = more signal, called active from +8 up or from −8 down;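 also: cell-free assay with purified firefly luciferase at 100 ng per well in PBS; test concentration not given here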
Chain of Luciferin 4-monooxygenase (Photinus pyralis) (P08659 whole entry, looked up): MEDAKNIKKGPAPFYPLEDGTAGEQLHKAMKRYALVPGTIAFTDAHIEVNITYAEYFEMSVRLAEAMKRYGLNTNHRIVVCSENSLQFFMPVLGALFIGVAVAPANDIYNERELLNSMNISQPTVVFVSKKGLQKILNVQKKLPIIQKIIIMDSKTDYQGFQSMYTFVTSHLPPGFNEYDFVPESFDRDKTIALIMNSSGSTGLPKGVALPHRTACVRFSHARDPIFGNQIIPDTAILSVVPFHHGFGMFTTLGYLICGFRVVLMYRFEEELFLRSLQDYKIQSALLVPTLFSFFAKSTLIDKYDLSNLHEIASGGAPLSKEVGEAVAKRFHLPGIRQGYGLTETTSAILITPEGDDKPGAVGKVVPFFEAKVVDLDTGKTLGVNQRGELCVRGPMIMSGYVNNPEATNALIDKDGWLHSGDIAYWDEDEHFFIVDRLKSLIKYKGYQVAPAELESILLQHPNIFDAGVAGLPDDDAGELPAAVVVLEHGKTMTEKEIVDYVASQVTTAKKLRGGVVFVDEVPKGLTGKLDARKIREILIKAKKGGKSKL

Compound	composite z-score (Albumin (Bos taurus))	composite Z-score [1]	composite z-score [2]	composite z-score [3]	composite z-score [4]	composite z-score [5]	composite z-score [6]	composite z-score (Sam68 (KHDRBS1))	composite z-score [7]	composite z-score [8]	composite z-score [9]	composite z-score [10]	composite z-score [11]	composite z-score [12]	composite z-score [13]	composite z-score [14]	z-score [15]	composite z-score (Lefty1)	composite z-score [16]	z-score [17]
C=CCOC(=O)[C@@H]1[C@H]2C(=O)O[C@H](c3ccccc3)[C@H](c3ccccc3)N2[C@H](c2ccc(OCCOC(=O)[C@H]3C[C@H]4C(=O)NCC(=O)N4[C@H]3c3cccc(OCCO)c3)cc2)[C@@]12C(=O)Nc1ccc(I)cc12	-0.735	0.614 (inactive)	-0.006	-0.06	0.636	1.96	0.397	1.3	1.02	1.19	2.5	1.19	0.919	0.438	1.38	1.64	-1.09	1.34	0.734	-1.06 (inactive)
CCOC(=O)C[C@H]1[C@H](OC(=O)c2cc3ccccc3oc2=O)[C@@H](NC(=O)CC(C)C)c2cc(OCCCO)ccc2N1C(=O)Cc1ccc(OC)cc1	0.136	0.642 (inactive)	-0.0376	-0.146	0.607	0.935	0.18	0.887	0.0676	0.433	0.0111	0.43	-0.0515	0.942	0.642	0.443	0.613	0.849	0.158	0.411 (inactive)
C=C(COC)C(=O)CC[C@H](OC(=O)c1cccnc1)c1ccc(OCCO)cc1	-0.286	0.509 (inactive)	0.201	-0.128	0.665	0.709	1.53	1.14	0.563	0.293	-0.108	0.355	-0.172	0.637	1.07	0.893	-0.747	1.63	0.73	-2.23 (inactive)
COc1cc(C(O)C2C=CC3C(=O)N(c4ccccc4)C(=O)C3N2Nc2ccccc2F)cc(OC)c1OC (stereo not given)	0.834	0.0894 (inactive)	0.0436	0.0409	0.648	3.14	0.443	1.32	-0.755	1.1	1.66	1.28	0.337	1.03	0.233	-0.171	-0.374	0.323	0.792	-0.397 (inactive)
C[C@@H]1ON(c2ccc(I)cc2)[C@H](c2cccc(NC(=O)OCC3c4ccccc4-c4ccccc43)c2)[C@H]1C(=O)N1C(=O)OC[C@H]1Cc1ccccc1	-0.0188	-0.222 (inactive)	0.0276	-0.126	0.456	0.367	0.111	0.668	0.926	1.01	0.296	0.506	-0.0828	0.544	0.566	0.249	1.37	0.593	0.334	-1.24 (inactive)
COCC(=C=CC[C@H](O)c1ccccc1OCCO)C[C@H](O)COCc1ccccc1	0.816	0.0117 (inactive)	0.304	-0.148	0.505	2.08	1.81	1.14	0.0973	0.245	2.34	1.19	0.516	0.272	0.792	0.659	1.26	0.632	0.0903	-1.06 (inactive)
NC(=O)N1C(=O)C2C(C1=O)C1C=C(CCCO)C2C(c2ccc(CN3CCCC3)cc2)N1Cc1sc2ccccc2c1Cl (stereo not given)	0.492	-1.02 (inactive)	0.124	-0.258	0.832	0.712	0.242	-0.0045	-0.352	0.271	0.17	0.1	0.39	-0.109	0.301	-0.145	0.947	-0.131	0.394	-0.286 (inactive)
CCCCC(O)C1C=CC2C(=O)N(c3ccccc3)C(=O)C2N1Nc1ccccc1 (stereo not given)	0.901	-0.539 (inactive)	0.0248	-0.0596	0.0784	2.59	-0.0672	0.576	-1.17	0.557	0.781	1.14	0.438	0.543	-0.0278	-1.26	0.656	0.173	1.17	0.438 (inactive)
COC(=O)[C@H](Cc1ccc(O)cc1)N[C@@H](/C=C/C1CC1)[C@H](O)Cc1ccccc1	-0.394	-0.414 (inactive)	-0.127	-0.172	-0.231	-0.635	-0.125	0.0476	0.202	-0.407	0.257	-0.506	-0.408	-0.785	0.156	0.0843	0.091	0.389	-0.185	0.209 (inactive)
COCCOC(=O)N1C(=O)[C@@]2(c3cc(C#CC4(O)CCCCCC4)ccc31)[C@H](c1ccc(O)cc1)N1[C@H](c3ccccc3)[C@H](c3ccccc3)OC(=O)[C@H]1[C@@H]2C(=O)N1CCCCCCC1	0.304	-0.0498 (inactive)	0.295	-0.123	0.267	1.33	0.855	1.24	0.33	0.423	1.01	1.19	0.817	0.605	1.39	0.608	0.7	0.851	0.907	-0.552 (inactive)
O=C1C2C=CC(C(O)C3CCCCC3)N(n3cnnc3)C2C(=O)N1Cc1ccccc1 (stereo not given)	0.835	0.288 (inactive)	0.341	-0.0527	0.597	2.23	0.343	1.29	-0.0651	0.698	-0.526	1.17	0.377	0.983	1.26	0.287	-1.96	1.27	1.26	1.54 (inactive)
